Compound activity as filed in PubChem BioAssay.
KCNQ2 pot – potentiators of rat KCNQ2 potassium channel; B-score at 10 µM; 310,000 compounds, 0.54% hits; CHO-K1 KCNQ2, FluxOR thallium flux fluorescence; hits give high values; O88943;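 active means fluorescence ratio B-score at least 3 SD of library B-scores, with initial fluorescence B-score within 3 of them, cut at about 5.3 in these data; same plate scores as AID 2156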;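 further: B-score of peak minus minimum over baseline fluorescence ratio after K+ and Tl+ stimulus; positive B-score means potentiation of KCNQ2 with more thallium influx and brighter signal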
Target sequence (O88943 whole entry, looked up): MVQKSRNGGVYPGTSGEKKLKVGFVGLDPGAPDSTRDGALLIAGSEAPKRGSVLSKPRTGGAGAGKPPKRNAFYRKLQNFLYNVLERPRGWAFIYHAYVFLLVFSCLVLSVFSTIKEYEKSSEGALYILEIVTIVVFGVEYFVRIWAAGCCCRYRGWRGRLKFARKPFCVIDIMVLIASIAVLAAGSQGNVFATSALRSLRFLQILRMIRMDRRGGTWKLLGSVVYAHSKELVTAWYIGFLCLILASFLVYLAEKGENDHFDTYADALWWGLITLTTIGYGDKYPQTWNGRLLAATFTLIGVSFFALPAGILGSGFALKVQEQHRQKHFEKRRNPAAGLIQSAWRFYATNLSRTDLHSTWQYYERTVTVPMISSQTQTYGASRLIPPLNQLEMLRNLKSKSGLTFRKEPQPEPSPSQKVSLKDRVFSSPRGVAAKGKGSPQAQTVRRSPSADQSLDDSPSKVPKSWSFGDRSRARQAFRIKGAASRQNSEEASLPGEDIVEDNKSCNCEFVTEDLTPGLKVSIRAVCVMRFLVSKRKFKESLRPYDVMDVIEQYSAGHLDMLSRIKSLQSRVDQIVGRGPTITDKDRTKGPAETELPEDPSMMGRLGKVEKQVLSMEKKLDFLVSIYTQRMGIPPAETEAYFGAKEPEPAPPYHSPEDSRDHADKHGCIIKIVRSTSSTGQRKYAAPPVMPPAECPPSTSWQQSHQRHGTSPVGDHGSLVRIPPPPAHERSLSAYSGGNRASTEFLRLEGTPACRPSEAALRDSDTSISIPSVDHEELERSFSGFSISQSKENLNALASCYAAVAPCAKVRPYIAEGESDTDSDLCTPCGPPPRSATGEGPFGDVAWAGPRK
KCNQ2 inh – KCNQ2 (rat) channel inhibition. O88943. CHO-K1 KCNQ2, FluxOR thallium flux, 20 min; hits give low values. AID 2156. B-score at 10 µM. 310,000 compounds, 1.1% hits;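 active means fluorescence ratio B-score at most minus 3 library SDs, with starting brightness B-score within 2 library SDs, cut at about -5.5 in these data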
Numbers stand for hits; - = inactive; . = no result shown. Sampled rows, rich in hits. Any-hit rate of the full collection: about 1.6%.

SMILES	KCNQ2 pot	KCNQ2 inh
Fc1ccc(-c2nc3ccccc3[nH]2)cc1	-	-
CNS(=O)(=O)c1cc(S(=O)(=O)NC)c2cccc3c2c1NC3=O	.	-
O=C(CO/N=C/c1ccccc1Cl)N1CCCc2ccccc21	-	-6.1
Nc1c2c(nc3sc4c(c13)CCCCC4)CCCCC2	.	-
CCOc1ccccc1C(=O)NC(C(=O)NCc1ccccc1OC)C(C)C (configuration not stated)	-	-6.23
CCN(CC)S(=O)(=O)c1cc(NC(=O)CN2C(=O)NC3(CCCc4ccccc43)C2=O)ccc1C (configuration not stated)	-	-5.8
CCc1ccc(NC(=S)N(CCCN2CCOCC2)Cc2ccco2)cc1	6.62	-
CC1(C)CC(=O)C2=C(C1)c1c(ccc3ccccc13)NC2c1cc([N+](=O)[O-])cc([N+](=O)[O-])c1O (configuration not stated)	.	-
CCC(C)n1c(/C=C/c2ccccc2)nc2ccccc21 (configuration not stated)	-	-5.7
CSCCC(NC(=O)c1ccc(Cl)cc1)C(=O)O (configuration not stated)	-	-
Cc1ccc(C2(c3ccc(C)cc3)CC2C(=O)NC(C)C)cc1 (configuration not stated)	.	-
CCN(CC)CCNc1nc(-c2ccccc2)nnc1C(F)(F)F	9.04	-
CCOC(=O)c1cnn(-c2ccccc2)c1-n1cccc1C(=O)C(=O)N(CC)CC	-	-
Cc1ccc2nc(-c3ccccc3)cc(C(=O)NCC3CCCO3)c2c1 (configuration not stated)	.	-
O=C(CSc1nnc(NC(=O)C2CC(=O)N(c3ccc(F)cc3)C2)s1)NC1CCCC1 (configuration not stated)	-	-
Clc1nnc(NN=C2CCCC2)c2ccccc12	9.5	-
Cc1ccc(NC(=O)NNC(=O)c2ccc3c(c2)NC(=O)C(C)(C)O3)cc1	.	-
COc1ccccc1N(C)S(=O)(=O)c1ccc(C(=O)Nc2nc(C)cs2)cc1	.	-
CC1CC(C)CN(c2ccc(C(=O)OCC(=O)NC3CCCc4ccccc43)cc2[N+](=O)[O-])C1 (configuration not stated)	-	-7.8
COc1ccc(N2CC(C(=O)OCC(=O)Nc3cccc(C)c3C)CC2=O)cc1 (configuration not stated)	-	-
CN1CCC(OC(=O)c2ccc(Br)cc2)CC1	-	-
CC(=O)N1CC(C)Sc2ccc(S(=O)(=O)NC3CCCCC3C)cc21 (configuration not stated)	-	-
CC(C)Cn1cc(C(=O)N2CCC(C)CC2)c2c3ccccc3n(C)c2c1=O	-	-7
CCCn1ncc(CN2CCC(n3nccc3NC(=O)CCc3ccccc3)CC2)c1C	-	-
O=C(C1=C(O)C(=O)N(CC2CCCO2)C1c1ccc(Cl)cc1Cl)c1ccco1 (configuration not stated)	.	-
SMILES	KCNQ2 pot	KCNQ2 inh
CC(=O)c1ccc(NC(=O)COC(=O)c2ccccc2Sc2ccccc2C#N)cc1	-	-
COc1ccc(C(=O)NCC(=O)OCC(=O)N2CCC(C)CC2)cc1OC	.	-
CCOc1ccc(-c2noc(CCCC(=O)NCC3CCCO3)n2)cc1OC (configuration not stated)	.	-
O=C(Nc1ccc([N+](=O)[O-])cc1)N1CCN(C(=O)C2CCCO2)CC1 (configuration not stated)	-	-
COC(=O)c1cc(F)c(-n2cncn2)c(F)c1	-	-
CC(=O)Nc1ccc(NCc2ccc(C)s2)cc1	-	-
Clc1ccccc1CN(Cc1ccccc1)C(c1cccs1)c1nnnn1C1CCCC1 (configuration not stated)	-	-5.84
CC(C)N1CCN(C(=O)C2CCC(=O)N(CCc3cccc(F)c3)C2)CC1 (configuration not stated)	-	-
CCOC(=O)/C(=C/c1ccc(OC(=O)c2ccncc2)cc1)C(C)=O	-	-5.7
COc1ccc(NC(=O)c2ccc(-c3nn(C)c(=O)c4ccccc34)cc2)cc1C(N)=O	.	-
Cc1ccc(C(=O)NC(=S)Nc2ccccc2N2CCOCC2)cc1C	-	-6.1
NC1=NC[C@H](Cc2ccc(O)cc2)N1CCCCC1CCCCC1	-	-
CC(=O)Nc1ccc(NC(=O)C(C)Oc2ccc(Cl)cc2Cl)cc1 (configuration not stated)	-	-
Cc1cc(OCC(=O)N2CCc3ccccc3C2)c(C)cc1Br	-	-6.1
O=C(N/N=C/c1cccnc1)c1cc(Br)ccc1O	.	-
Cc1ccc(NC(=O)c2sc(Cl)nc2-c2ccccc2)cc1	.	-
N#Cc1c(N2CCN(C(=O)c3ccco3)CC2)nc(-c2ccccc2)c2c1CCCC2	-	-5.6
COc1cc(OC)cc(-c2cc3nc4c(c(N5CCN(c6ncccn6)CC5)n3n2)CCCC4)c1	-	-6.2
Cc1c(C(=O)NCc2ccccc2)c(-c2ccccc2)nn1-c1ccccc1	-	-5.6
Cn1c(-c2ccccc2)cnc1NCc1ccc(-c2ccccc2)cc1	.	-
COc1ccc(N(C)S(=O)(=O)c2cccc(C(=O)OC(C(=O)Nc3cc(C)cc(C)c3)c3ccccc3)c2)cc1 (configuration not stated)	-	-5.73
COc1ccc(-c2cc(C(=O)N(C)CCc3ccc(OC)c(OC)c3)c3ccccc3n2)cc1	-	-5.6
CC(=O)Cn1nnc2sc3c(c2c1=O)CCC(C(C)(C)C)C3 (configuration not stated)	.	-
COc1cccc(-c2nc(N3CCN(C)CC3)c3ccccc3n2)c1O	.	-
O=C(COc1cccc2cccnc12)N/N=C/c1cccn1-c1ccc(F)cc1	-	-7.2
SMILES	KCNQ2 pot	KCNQ2 inh
O=C(CCCCCN1C(=O)[C@@H]2Cc3ccccc3CN2C1=O)Nc1cccc(F)c1	-	-5.8
CNC(=S)N/N=C/c1cc(Br)cc(Br)c1O	7	-
CCOc1cccc(CNCCO)c1OCc1ccc(Cl)cc1	-	-
CCc1[nH]nc(C(=O)NC2CCCN(Cc3ccccc3F)C2)c1C (configuration not stated)	.	-
CC(C)COc1ccc(-c2nnc(-c3ccco3)o2)cc1	-	-
COc1cc2[nH]c(=O)n(CCCCCC(=O)N3CCN(c4ccccc4)CC3)c(=O)c2cc1OC	-	-8.3
C=CCn1cn[nH]c1=S	-	-8.3
CC(NC(=O)/C=C/c1ccc(Br)cc1)c1ccccc1 (configuration not stated)	-	-
CC(C)c1nc(CNC(=O)C2CCC(=O)N(CCc3cccc(F)c3)C2)cs1 (configuration not stated)	-	-
O=[N+]([O-])c1c(Nc2ccccc2O)ccc2nonc12	-	-
COc1ccccc1CCNS(=O)(=O)CCNC(=O)c1ccccc1	-	-
Cn1c(SCc2ccccc2)nnc1-c1ccco1	.	-
O=C1CCN(CCCc2ccccc2)CCN1[C@H](CO)Cc1ccccc1	-	-
Cc1sc(NC(=O)CCl)c(C(=O)c2ccccc2)c1C	-	-
O=C(CSc1ccc(F)cc1)Nc1nnc(-c2ccco2)o1	-	-
